High-throughput results as filed in PubChem.
Compounds with a hit are over-represented: about 3.4% of the library has one in this group of screens.
esBAF inh: inhibitors of esBAF chromatin remodeling in mouse ES cells; reporter increase, % at 12.5 µM; 350,000 tested, 2% active; Bmi1-luciferase knock-in reporter, 24 h; 100% = twice the neutral-well signal; AID 602393; in the data active = activation above about 40%; inconclusive = no clear call, values can overlap the other calls;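 also: 0% = median of the plate's neutral control wells and 100% = double that signal; a rise in the Bmi1 reporter signal indicates esBAF inhibition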
Wnt bcat act: Wnt/beta-catenin pathway activation; Wnt/beta-catenin reporter cell assay, activator, plate reader; 300,000 tested, 1.2% active; activation, % at 9.35 µM; in the data active = activation above about 30%, passing the limit was not always enough; inconclusive = no clear call, values can overlap the other calls;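 also: 0% = neutral control wells and 100% = positive control wells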
miR-122 sensor: inhibitors of miR-122 in Huh7 cells; activation (reporter increase), % at 12.5 µM; 340,000 tested, 0.3% active; Huh7 miR-122 Renilla luciferase sensor, 48 h; neutral wells = 0, positive control = 100;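 active = mean replicate activation score at least 90 and every replicate individually at or above 90; inconclusive = only one of the two criteria met; inactive = neither criterion met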;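 also: higher luciferase means less miR-122 activity so hits act as miR-122 inhibitors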
MITF TRPM1 HTS: activators of MITF-driven TRPM1 promoter activity in SK-MEL-5 cells. SK-MEL-5 TRPM1-promoter luciferase, 24 h; % of positive control, neutral wells = 0. activation, % at 12.5 µM. 300,000 tested, 0.75% active;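 active = mean activation of at least 80% with every replicate also reaching 80%; inconclusive = mean reaches 80% but some replicate falls short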;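 also: 0% = neutral control wells and 100% = parthenolide positive control wells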
HIV Env fusion: inhibitors of HIV Env-mediated cell fusion. HeLa-JRFL Env/CEM21 cell fusion, luciferase. inhibition, % at 12.3 µM. 360,000 tested, 1.1% active. AID 651610;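 active = mean replicate inhibition score of at least 50 and every replicate individually at or above 50; inconclusive = only one of the two criteria met; inactive = mean below 50 and not all replicates reaching 50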;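 also: 0% = plate neutral controls and 100% = maraviroc near 300 nM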
* marks the source's active call; other numbers are inactive results; ? = inconclusive; nt = not tested or not shown; [ ] = remark or other dose.

SMILES	esBAF inh	Wnt bcat act	miR-122 sensor	MITF TRPM1 HTS	HIV Env fusion
COc1ccc2c(=O)c(-c3ccc4c(c3)OCO4)coc2c1	-41	40*	-11	-5	-110
COc1ccc(/C=N/N=C2/SCC(=O)N2Cc2ccccc2)cc1	nt	56*	nt	nt	-111
c1ccc2c(-c3nc(-c4ccncc4)no3)cccc2c1	46*	nt	7	51	-84
CSc1ccccc1NC(=O)c1cc(-c2cccs2)on1	32	19	-11	26	-33
COc1ccc(-n2c(CN3CCC(C(N)=O)CC3)nc3ccc([N+](=O)[O-])cc3c2=O)c(OC)c1	4	5	0	-7	-76
CCc1ccc(-c2cc(C)no2)cc1S(=O)(=O)NCc1ccccc1OC	-7	-3	109*	-7	-7
C[C@@H]1CN([C@@H](C)CO)C(=O)Cc2cc(NC(=O)Nc3ccc(F)cc3)ccc2O[C@H]1CN(C)S(=O)(=O)c1ccccc1	1	nt	-1[16.7 µM]	nt	-2[16.7 µM]
COc1ccc(/C=C/C(=O)OCC(=O)N2CC(=O)Nc3ccccc32)cc1	nt	nt	-5	4	-7
CN(C)CC(=O)N[C@@H]1C=C[C@H](CC(=O)NCCN2CCCCC2)O[C@@H]1CO	-4	nt	nt	nt	-4[16.7 µM]
CCOC(=O)c1cnc2ccc(C)cc2c1Sc1ccccc1	54*	-3	11	35	nt
O=C(Nc1ccccn1)c1ccc(S(=O)(=O)N2CCCCC2)cc1	40	23	nt	91*	-22
NC(=O)c1oc2ccccc2c1NC(=O)c1ccc(F)cc1	5	1	5	nt	-7
Cc1cc(OCc2cc(C(=O)N(C)Cc3ccccn3)no2)cc(C)c1Cl	75*	?	-3	97*	nt
COc1ccc(S(=O)(=O)N(CCc2ccccc2)CC(=O)N2CCOCC2)cc1	2	nt	125*	nt	-8
COCc1ccc(C(=O)N(C)CC2CCCN(CCc3ccc(OC)cc3)C2)o1 (configuration not stated)	50*	17	nt	63	-29
Cc1noc(C)c1S(=O)(=O)Nc1ccc2c(c1)C(=O)N([C@@H](C)CO)C[C@H](C)[C@H](CN(C)S(=O)(=O)c1ccc(Cl)cc1)O2	5	nt	-2[16.7 µM]	nt	8[16.7 µM]
CCOC(=O)[C@]12CCCC=C1N(CCC1=CCCCC1)C(=O)[C@H](CC(=O)NCc1ccc(OC)c(OC)c1)C2	nt	-4	nt	nt	71*
Cc1nc2c(-c3ccccc3)c(C)nn2c(C)c1CCC(=O)NCc1ccco1	-1	-2	3	-2	10
O=S(=O)(N[C@@H]1CC[C@@H](CCn2cc(C3(O)CCCC3)nn2)O[C@@H]1CO)c1ccccc1	2	nt	nt	nt	13[16.7 µM]
C[C@@H]1CCCCO[C@H](CN(C)Cc2ccncc2)[C@H](C)CN([C@@H](C)CO)C(=O)c2cc(NS(C)(=O)=O)ccc2O1	2	nt	1[16.7 µM]	nt	-7[16.7 µM]
CC(=Nc1ccccc1)C1=C(O)CSC1=O	46*	-1	1	1	-10
Cc1ccc(S(=O)(=O)Nc2ccc3c(c2)C(=O)N([C@H](C)CO)C[C@@H](C)[C@@H](CN(C)C(=O)Nc2c(C)noc2C)O3)cc1	-1	nt	-2[16.7 µM]	nt	20[16.7 µM]
CCN(CC)S(=O)(=O)c1ccc(N2CCOCC2)c(NS(=O)(=O)c2ccc(C(C)C)cc2)c1	-6	-2	106*	4	-12
CC(=O)N(C)C[C@H]1Oc2ncc(C#Cc3ccc(F)cc3)cc2C(=O)N([C@H](C)CO)C[C@H]1C	7	nt	7[16.7 µM]	nt	2[16.7 µM]
COc1ccc(S(=O)(=O)Nc2ccc3c(c2)C(=O)N([C@H](C)CO)C[C@H](C)[C@H](CN(C)C(=O)Nc2ccccc2)OCCCC[C@H](C)O3)cc1	-12	nt	-7[16.7 µM]	nt	60*[16.7 µM]
SMILES	esBAF inh	Wnt bcat act	miR-122 sensor	MITF TRPM1 HTS	HIV Env fusion
O=C(Nc1nc2ccccc2[nH]1)c1cccc(F)c1	-15	31*	-9	2	-122
COc1ccc(-c2cccc(-c3cc(=O)oc4cc(OC)cc(OC)c34)c2)cc1	-11	-3	104*	-66	-29
Cc1ccccc1-c1nnc(-c2ccc(Cl)cc2)o1	36	25	4	31	nt
CNC(=O)c1ccc(NC(=O)c2ccc3c(=O)n4c(nc3c2)CCC4)cc1	-3	-20	-5	-3	nt
COC(=O)c1ccc(NC(=O)Nc2ccc3c(c2)nc(C)n3C)cc1	6	11	-4	39	-23
CC(C)CN(C(=O)CCNC(=O)c1ccccc1Cl)C1CCS(=O)(=O)C1 (configuration not stated)	0	32*	-6	1	nt
O=S(=O)(NCCc1csc(-c2cccnc2)n1)c1cccs1	-2	-2	nt	nt	24
Oc1[nH]c2ccccc2c1/C=N/N1CCCCC1	nt	2	nt	0	29
CCOC(=O)Cn1nnnc1CN(CCc1ccccc1)Cc1cc2cc(CC)ccc2[nH]c1=O	16	nt	1	0	119*
Clc1ccc(SCc2cn3ccsc3n2)cc1	nt	52*	-3	80	-141
COc1ccc(OCc2cc(C(=O)NCC(C)Oc3cccnc3)no2)c(Cl)c1 (configuration not stated)	70*	5	-1	23	nt
O=C(O)C[C@H]1CC[C@@H](NC(=O)c2ccccc2F)[C@H](CO)O1	0	nt	nt	nt	-2[16.7 µM]
CCOC(=O)c1c(NC(=O)C(C)N2CCN(C(=O)c3ccco3)CC2)sc2c1CCCC2 (configuration not stated)	-11	nt	2	-6	56*
COc1ccc(S(=O)(=O)Nc2ccc3c(c2)C(=O)N([C@H](C)CO)C[C@@H](C)[C@H](CN(C)C(=O)Nc2ccccc2)OCCCC[C@@H](C)O3)cc1	4	nt	1[16.7 µM]	nt	-66[16.7 µM]
Cc1ccc(S(=O)(=O)N(C)C[C@H]2Oc3ccc(NS(=O)(=O)c4cccs4)cc3CC(=O)N([C@@H](C)CO)C[C@@H]2C)cc1	-4	nt	-1[16.7 µM]	nt	8[16.7 µM]
Cc1cccc(NC(=O)c2onc3c2CCCC3)c1C	51*	nt	4	86*	nt
O=C(COc1ccc2ccccc2c1Br)Nc1cccnc1	1	20	0	114*	-36
Nc1cccc(C(=O)OCC(=O)c2ccccc2)c1	nt	40*	nt	58	-11
O=C(NC[C@H]1[C@H](c2ccccc2)[C@H](CO)N1Cc1cccnc1)c1ccccn1	-1	nt	-8[16.7 µM]	nt	nt
C[C@@H]1CN([C@H](C)CO)C(=O)Cc2cc(NC(=O)Nc3ccc4c(c3)OCO4)ccc2O[C@@H]1CN(C)C(=O)Nc1cccc2ccccc12	7	nt	129*[16.7 µM]	nt	11[16.7 µM]
COC(=O)c1ccc(NC(=O)Cc2ccccc2)cc1	nt	39*	nt	nt	-33
COc1ccc(CN(C)C[C@@H]2OCCCC[C@@H](C)Oc3ccc(NC(=O)CCCN(C)C)cc3C(=O)N([C@H](C)CO)C[C@H]2C)cc1	1	nt	-1[16.7 µM]	nt	8[16.7 µM]
Cc1ccc(NC(=O)c2ccccc2F)c(NC(=O)c2ccccc2F)c1	58*	26	10	nt	-55
CCN(CC)C(=S)SCC(=O)c1ccc(F)cc1	48*	?	-5	76	-170
NCC[C@H]1CC[C@H](NS(=O)(=O)Cc2ccccc2)[C@@H](CO)O1	0	nt	1[16.7 µM]	nt	8[16.7 µM]
COc1ccc2c(c1OC)C(=O)N(c1ccc(F)cc1)C2	29	38*	-6	?	-43
O=C(Nc1ccc(N2CCCC2)cc1)c1cccc(Cl)c1Cl	85*	-1	12	nt	-42
C[C@@H]1CCCCO[C@@H](CN(C)C(=O)NC2CCCCC2)[C@@H](C)CN([C@@H](C)CO)C(=O)c2cc(NS(=O)(=O)c3ccc(F)cc3)ccc2O1	1	nt	13[16.7 µM]	nt	-69[16.7 µM]
Cc1cc(/C(N)=N/OC(=O)c2cccc(Cl)c2)no1	nt	38*	-4	nt	-37
C[C@@H]1CCCCO[C@H](CN(C)Cc2ccncc2)[C@@H](C)CN([C@@H](C)CO)C(=O)c2cc(NC(=O)NC3CCCCC3)ccc2O1	-8	nt	9[16.7 µM]	nt	-40[16.7 µM]
